Molecules are shown by their SMILES. Results filed as inconclusive are left out. A call without a number means that no potency is given here. Calls of active or inactive are those of the source. The call rests on the fitted dose curve; in most records, active means well fitted activation curve with a large enough effect in the repeat runs; inconclusive means weak or mixed curves; inactive means flat fitted curve, though single readings scatter.
Potency means the concentration at half of the fitted maximal effect.

This test is described as follows: A CellTox Green Cytotoxicity Assay to monitor cytotoxicity in HEK293 cells - 8 hour (AID 1224884). Further: nearly all actives have a fitted effect of over 35% in size. Particulars: CellTox Green fluorescence; series mostly up to 76.8 µM. The source says: National Center for Advancing Translational Sciences [NCATS]
NIH Chemical Genomics Center [NCGC]
U.S. Environmental Protection Agency [EPA]
National Institutes of Environmental Health Sciences [NIEHS]
National Toxicology Program [NTP]
Cell-based models are critical for drug discovery. Determining the natural cytotoxic effects resulting from test compounds is an essential research activity. A CellTox Green Cytotoxicity Assay to monitor cytotoxicity in real time of continues cell culture during 40 hours of the compound treatment was used to screen Tox21 10K library compounds in Hek293 cells. CellTox Green Cytotoxicity Assay is a nonlytic, homogeneous, biofluorescent method to measure cytotoxicity in cell culture after experimental manipulation. The assay system uses a proprietary asymmetric cyanine dye that is excluded from viable cells but preferentially stains the dead cell's DNA. […] Viable cells produce no appreciable increases in fluorescence. Therefore, the fluorescence signal produced by the binding interaction with dead cell DNA is proportional to cytotoxicity.
The mixture of Hek293 cell suspension and reagents were dispensed at 600cells/6 ul/well in 1536-well tissue culture treated black solid bottom plates using a Multidrop dispenser. After the assay plates were incubated at a 37 C/5% CO2 incubator for 5 hours, 23 nL of compounds dissolved in DMSO, positive and negative controls was transferred to the assay plate by a pintool work station. The plates were incubated at 37 C for 40 hours. The fluorescence intensity were measured at 0h, 8h, 16h, 24h, 32h and 40h time points using ViewLux plate reader during compound treatment.
For `CN(C)[C@@H]1C(=O)C(C(N)=O)=C(O)[C@@]2(O)C(=O)C3=C(O)c4c(O)cccc4C[C@H]3C[C@@H]12`, the Potency entry was “inactive”.

Regarding `O=C(OCC1CO1)C1CCCCC1C(=O)OCC1CO1` (stereo not given), the Potency entry is “inactive”.

On to `O=C1CCCc2c1cc1ccc3cccc4ccc2c1c34`, for which the Potency entry was “inactive”.

In the case of `Nc1ccccc1O`, the Potency result is “inactive”.

For the compound `COc1cccc2c1C(=O)c1c(O)c3c(c(O)c1C2=O)C[C@@](O)(C(=O)CO)C[C@@H]3O[C@H]1C[C@H](N)[C@H](O[C@@H]2CCCCO2)[C@H](C)O1`, the Potency result was “inactive”.

In the case of `CCCCCCCCCCCC[N+](C)(C)CCCCCCCCCCCC`, the Potency is 19.5 µM (active).

For `CCC(C)(C)C1CCCCC1OC(C)=O` (stereo not given), the Potency result is “inactive”.

Consider `[O-][n+]1ccccc1SSc1cccc[n+]1[O-]`, for which the Potency was 10.4 µM (active).

As to `CC[C@@]1(O)C(=O)OCc2c1cc1n(c2=O)Cc2cc3c(CN(C)C)c(O)ccc3nc2-1`, the Potency was 26.8 µM (active).

As for `NNc1nc(-c2ccc(N)cc2)cs1`, the Potency entry is “inactive”.

For the compound `CCC(CN)=C(c1ccccc1)c1ccccc1`, the Potency entry is “inactive”.

Turning to `c1cc(C(c2ccc(OCC3CO3)cc2)c2ccc(OCC3CO3)cc2)ccc1OCC1CO1` (stereo not given), the Potency entry is “inactive”.

With `Cc1ccc(O)c(C(C)(C)C)c1`, the Potency result was “inactive”.

Regarding `COC(=O)C1=C(C)NC(C)=C(C(=O)OCCc2ccc(N3CCN(C(c4ccccc4)c4ccccc4)CC3)cc2)C1c1cccc([N+](=O)[O-])c1` (stereo not given), the Potency result was “inactive”.

For the compound `CCCCCCCC[P+](CCCCCCCC)(CCCCCCCC)CCCCCCCC`, the Potency is 10.9 µM (active).

As to `O=C(c1ccc(O)cc1O)c1ccc(O)cc1O`, the Potency entry was “inactive”.

With `Cc1c(C)c2c(c(C)c1O)CCC(C)(COc1ccc(CC3SC(=O)NC3=O)cc1)O2` (stereo not given), the Potency entry was “inactive”.

Turning to `CN1CCC(Nc2ncc3ncnc(Nc4ccc(F)c(Cl)c4)c3n2)CC1`, the Potency result is “inactive”.

With `NNc1nc(-c2ccccc2)cs1`, the Potency result is “inactive”.

Regarding `OCCN(CCO)c1nc(N2CCCCC2)c2nc(N(CCO)CCO)nc(N3CCCCC3)c2n1`, the Potency was 21.3 µM (active).

`O=C(O)c1ccc(Cl)c(Cl)c1`: the Potency result was “inactive”.

As for `CC1=C(C(=O)OC(C)C)C(c2cccc([N+](=O)[O-])c2)C(C(=O)OC2CN(C(c3ccccc3)c3ccccc3)C2)=C(N)N1` (stereo not given), the Potency result was “inactive”.

Take `CC[C@H]1O[C@]2(CC[C@@H]1C)C[C@@H]1C[C@@H](C/C=C(\C)C[C@@H](C)/C=C/C=C3\CO[C@@H]4[C@H](O)C(C)=C[C@@H](C(=O)O1)[C@]34O)O2`: the Potency entry is “inactive”.

Turning to `CC(C)(C)C(=O)OCOC(=O)[C@@H]1N2C(=O)[C@@H](NC(=O)[C@H](N)c3ccccc3)[C@H]2SC1(C)C`, the Potency result was “inactive”.

With `O=C1CCCCCN1SSN1CCCCCC1=O`, the Potency result is “inactive”.

As for `[Cl][Au]([Cl])[Cl]`, the Potency entry was “inactive”.

As for `C[C@H](CCC(=O)O)[C@H]1CC[C@H]2[C@@H]3CC[C@@H]4C[C@H](O)CC[C@]4(C)[C@H]3CC[C@]12C`, the Potency entry was “inactive”.

`C1CCCC1`: the Potency entry is “inactive”.

`CC(=O)OCC(C)OC(C)=O` (stereo not given): the Potency entry is “inactive”.

Consider `C=C(C)C(=O)OCC(O)COc1ccc(C(C)(C)c2ccc(OCC(O)COC(=O)C(=C)C)cc2)cc1` (stereo not given), for which the Potency entry is “inactive”.

For `CN(C)[C@@H]1C(=O)C(C(N)=O)=C(O)[C@@]2(O)C(=O)C3=C(O)c4c(O)ccc(Cl)c4[C@@H](O)[C@H]3C[C@@H]12`, the Potency entry was “inactive”.

`NNc1nc(-c2ccc([N+](=O)[O-])cc2)cs1`: the Potency entry was “inactive”.

Turning to `Oc1cc2ccccc2c2ccccc12`, the Potency result is “inactive”.

On to `Nc1c2ccccc2nc2ccccc12`, for which the Potency result was “inactive”.

For the compound `Clc1ccc(C(Cn2ccnc2)OCc2ccc(Sc3ccccc3)cc2)c(Cl)c1` (stereo not given), the Potency entry was “inactive”.

On to `CSc1ccc(/C=C2/C(C)=C(CC(=O)O)c3cc(F)ccc32)cc1`, for which the Potency result is “inactive”.

For the compound `OC1(c2ccc(Cl)c(C(F)(F)F)c2)CCN(CCCC(c2ccc(F)cc2)c2ccc(F)cc2)CC1`, the Potency is 21.3 µM (active).

As for `CCCCCOC(=O)CCCC`, the Potency entry is “inactive”.

As for `CNCc1cc(F)ccc1Oc1ccc(Cl)c(Cl)c1`, the Potency entry was “inactive”.

As to `CCN(CCC#N)c1ccc(N=Nc2c(Cl)cc([N+](=O)[O-])cc2Cl)cc1`, the Potency entry was “inactive”.

Source of the values: PubChem BioAssay (Tox21).
